In PubChem BioAssay AID2149 (The Scripps Research Institute Molecular Screening Center, 2009):
Screen size: about 2,400 compounds; about 1,800 (75%) were called active.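 Rule for the calls: active = inhibition above the primary screen limit, the mean inhibition of all tested compounds plus 3 SD (cut at about 25% in these data); inactive = the rest.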 So high a share suggests a set chosen from earlier hits. Not all results are given here.

system: tRNA 2'-phosphotransferase TPT1 [Candida albicans SC5314]; experiment: tRNA 2'-phosphotransferase enzyme inhibition – biochemical, fluorescence polarization, triplicate, confirmation (AID 2149); settings: recombinant caTPT1, fluorescence polarization, RNase T1 coupled; at 5 µM; hits give high values

Row | Compound | inhibition
1 | CCN1/C(=C\c2ccc3ccccc3[n+]2CC)Sc2cc(C)ccc21 | 78.3% (active)
2 | N#C/C(=C\c1ccc(N2CCOCC2)o1)C(=O)N1CCOCC1 | 170% (active)
3 | Cc1ccc2[nH]c(=O)c(CN3CCCCC3)c(-c3ccccc3)c2c1 | 2.06% (inactive)
4 | COc1cc(N2CCCC2)c(OC)cc1/C=C(/C#N)c1cccc(Br)c1 | 68.1% (active)
5 | CCOc1ccc2nc(/N=C/c3nc(-c4ccccc4)oc3O)sc2c1 | 58.6% (active)
6 | CCC(=C/c1sc2ccc3ccccc3c2[n+]1C)/C=C1\Sc2ccc3ccccc3c2N1C | 84.5% (active)
7 | CCOC(=O)c1c(NC(=S)Nc2ccccc2)sc2c1CCN(C)C2 | 42.8% (active)
8 | O=[N+]([O-])c1ccc(N/N=C/c2ccccc2)cc1 | 41.6% (active)
9 | O=S(=O)(O)Oc1c[nH]c2ccccc12 | 35.9% (active)
10 | CCn1c(/C=C/c2ccc([N+](=O)[O-])o2)nc2ccccc2c1=O | 36.7% (active)
11 | C=CCC1=C/C(=C\c2c(N)n3nc(CC(=O)N4CCOCC4)sc3nc2=O)C=C(OC)C1=O | 104% (active)
12 | NNC(=O)c1oc2nc(-c3ccccc3)cc(-c3ccco3)c2c1N | 31.5% (active)
13 | CC(=O)c1cc(NC(=O)c2ccccc2)c(=O)oc1/C=C/N(C)C | 118% (active)
14 | Cc1cc(O)c(C(=O)/C=C/c2c(F)c(F)c(F)c(F)c2F)c(=O)o1 | 63.4% (active)
15 | Cc1cccc2cc3c(N)c(C(=O)N4CCCc5ccccc54)sc3nc12 | 51.9% (active)
16 | CCOc1ccc(/C=C2\SC(=S)N(NC(=O)c3ccncc3)C2=O)cc1OC | 51.7% (active)
17 | Cn1cccc1/C=C1\SC(=S)N(NC(=O)c2ccc(Cl)cc2)C1=O | 101% (active)
18 | NC(=O)c1c(Nc2nc3c(F)cccc3s2)sc2c1CCCC2 | 92.7% (active)
19 | Cc1c(CC(=O)N2CCN(C(=O)C3COc4ccccc4O3)CC2)c(=O)oc2c(O)c(O)ccc12 (stereo not given) | 7.54% (inactive)
20 | CCOC(=O)/C(C#N)=C/c1ccc(N2CCCCC2)cc1 | 126% (active)
21 | CCOc1cc(/C=C(\C#N)c2nc(-c3cccs3)c(NC(C)=O)s2)ccc1O | 90.5% (active)
22 | Cc1cccn2c(=O)c(/C=C3\SC(=S)N(CC(C)C)C3=O)c(NCCCOC(C)C)nc12 | 119% (active)
23 | O=C1Nc2cc(C(=O)N3CCN(c4ccc(F)cc4)CC3)ccc2NC1CSCc1cccc(F)c1 (stereo not given) | 112% (active)
24 | Nc1nonc1-n1nnc(C(=O)N/N=C/c2cc(Br)ccc2O)c1CSC1=NCCS1 | 37.7% (active)
25 | CS(=O)(=O)c1ccc2c(c1)SC1=NC(=O)/C(=C/c3ccco3)C(=N)N12 | 44.3% (active)

Row | Compound | inhibition
26 | COc1cc(/C=C2/C(=O)NN(c3cccc(Cl)c3)C2=O)cc(Br)c1O | 153% (active)
27 | Oc1ccc(/C=N/Nc2nc(-c3ccccc3F)nc3ccccc23)c(O)c1 | 29.1% (active)
28 | O=C1NC(=O)C2C1C(c1ccc([N+](=O)[O-])cc1)=NN2Cc1ccccc1 (stereo not given) | 33.2% (active)
29 | CCCOc1ccc(Cn2c(O)cc(=O)[nH]c2=O)cc1 | 22.1% (inactive)
30 | Cc1ccc(S(=O)(=O)N(C)c2nc3ccccc3n3c(C(C)C)nnc23)cc1 | -0.34% (inactive)
31 | Cc1ccc(C)c2[nH]c(=O)c(CCNC(=O)CC(C)C)cc12 | 3.97% (inactive)
32 | Cc1cccc(NC(=O)c2ccc(COc3ccccc3[N+](=O)[O-])o2)n1 | 7.02% (inactive)
33 | Cc1ccc(Nc2nc(Cl)c(C=O)s2)cc1 | 67.3% (active)
34 | CCOc1ccc(-n2c(O)c(/C=N/c3ccnn3Cc3ccncc3)c3ccccc3c2=O)cc1 | 80.4% (active)
35 | Cc1ccc(N=C2NC(=O)/C(=C/C=C/c3ccco3)S2)cc1C | 23.8% (inactive)
36 | CC(=O)n1c(C=Nc2ccccc2)c(O)c2ccccc21 | 73.1% (active)
37 | Nc1c(C(=O)c2cccs2)sc2nsc(SCCN3CCCCC3)c12 | 67.7% (active)
38 | Cc1c(C(=O)OC(C)C)sc(NC(=O)c2cccnc2)c1C#N | 26% (active)
39 | Cc1ccc(CC2S/C(=C(/C#N)C(=O)N3CCOCC3)N(c3ccccc3)C2=O)cc1 (stereo not given) | 9.14% (inactive)
40 | CC(C)(C)c1ccc(/C=C2\Oc3c(ccc(O)c3CN3CCN(CCO)CC3)C2=O)cc1 | 37.2% (active)
41 | CN(c1ccccc1)c1ccc(/C=c2\s/c(=C(/C#N)C(=O)C(C)(C)C)n(Cc3ccco3)c2=O)cc1 | 127% (active)
42 | O=C(C[n+]1cc(Br)cc2ccccc21)c1ccc(F)cc1 | 37.5% (active)
43 | CCCCCCc1cc2cc(-c3nnc(-c4ccccc4)o3)c(=O)oc2cc1O | 117% (active)
44 | CC(C)c1ccc(Nc2nnc(SCC(=O)c3nnc(-c4ccccc4)o3)s2)cc1 | 21.4% (inactive)
45 | Cc1ccc(Nc2ccccc2N)cc1 | 25.8% (active)
46 | CC[n+]1cc(C)ccc1/C=C/c1ccc(N(C)C)cc1 | 42.1% (active)
47 | COc1ccccc1/C=N/Nc1nc(C)c(C(C)=O)s1 | 33.1% (active)
48 | COc1ccc(N=C(C)c2sc3ccccc3c2O)cc1 | 70.2% (active)
49 | N#C/C(=C(/O)COC(=O)COc1ccc(Cl)cc1)c1nc2ccccc2[nH]1 | 40.6% (active)
50 | N#C/C(=C/c1ccc(N2CCCCC2)o1)C(=O)NCCc1c[nH]c2ccccc12 | 191% (active)

Row | Compound | inhibition
51 | Cn1ccc(=NC=C(C#N)C#N)c2ccccc21 | 25.4% (active)
52 | O=C(Nc1ccc(S(=O)(=O)Nc2nccs2)cc1)c1cc(-c2ccncc2)nc2ccccc12 | 49.1% (active)
53 | CN=c1scc(-c2cc(OC)ccc2OC)n1/N=C/c1c(C)[nH]c2ccccc12 | 22.2% (inactive)
54 | O=C(CN1C(=O)c2ccccc2C1=O)NCc1ccc(C(=O)O)cc1 | 14.3% (inactive)
55 | CCOc1nnc(C)c2c(C)n(-c3cccc(Cl)c3)nc12 | 76.5% (active)
56 | Cc1sc2nc(COC(=O)C(NC(=O)c3ccc(Cl)cc3Cl)C(C)C)[nH]c(=O)c2c1C (stereo not given) | 55.1% (active)
57 | COc1cc2c(cc1O)[C@H](Cc1ccc(Oc3cc(C[C@@H]4NCCc5cc(OC)c(O)cc54)ccc3O)cc1)NCC2 | 33.8% (active)
58 | Cc1ccc(CSCC2Nc3ccc(C(=O)N4CCN(c5ccc(F)cc5)CC4)cc3NC2=O)cc1 (stereo not given) | 16.1% (inactive)
59 | CN1/C(=C\C=C2\N=C(c3ccc(F)cc3)OC2=O)C(C)(C)c2ccccc21 | 151% (active)
60 | Cc1cc(/C=N/Nc2ccc([N+](=O)[O-])cn2)c(C)n1-c1cccc(C(=O)O)c1 | 54.5% (active)
61 | CN1C(=O)/C(=C\c2ccc(-c3ccccc3)o2)SC1=S | 79.6% (active)
62 | O=C(O)C(c1ccccc1)N1C(=O)/C(=C\c2ccc(-c3cccc(Cl)c3)o2)SC1=S (stereo not given) | 151% (active)
63 | Cn1c2ccccc2c2cc(/C=C(\NC(=O)c3ccccc3)C(=O)NCC(=O)O)ccc21 | 80.3% (active)
64 | O=C(NNc1c2ccccc2nc2ccccc12)c1cc2ccccc2cc1O | 38.5% (active)
65 | CCN1/C(=C/c2ccc3ccc(C)cc3[n+]2CC)Sc2ccccc21 | 44.2% (active)
66 | CC1CCN(C(=O)c2ccc3c(c2)NC(=O)CN3)CC1 | 39.9% (active)
67 | Cc1ccc(-n2c(C)cc(/C=N/Nc3ccc([N+](=O)[O-])cn3)c2C)c(C)c1 | 60.9% (active)
68 | N#CC1=C(N)Oc2c(sc3ccccc23)C1c1ccco1 (stereo not given) | 78.6% (active)
69 | COc1ccc(Cc2nc(-c3ccccn3)no2)cc1OC | 8.13% (inactive)
70 | CN(C)c1ccc(/C=C2\NC(=S)N(Cc3ccccc3)C2=O)cc1 | 160% (active)
71 | Cc1cc(C)c(/C=C2\C(=O)Nc3ccccc32)[nH]1 | 113% (active)
72 | CCC(c1nnnn1Cc1ccco1)N(Cc1cc2cc(OC)ccc2[nH]c1=O)C1CCCCC1 (stereo not given) | 13.7% (inactive)
73 | COc1cc(/C=C2/SC(=S)N(Cc3ccccc3)C2=O)cc(OC)c1O | 98.5% (active)
74 | CN1C(=O)/C(=C/C=C2\SCCN2C)OC1=S | 172% (active)
75 | N#C/C(=C/c1ccc(N2CCOCC2)o1)C(=O)N1CCOCC1 | 184% (active)

Row | Compound | inhibition
76 | COc1ccc(C2=NN(C(=O)c3ccccc3C(=O)O)C(c3ccccc3O)C2)cc1 (stereo not given) | 26.3% (active)
77 | CCOC(=O)/C(C#N)=C/c1ccc(N2CCN(Cc3ccccc3)CC2)cc1 | 81.9% (active)
78 | CCOC(=O)c1c(CC(C)C)csc1/N=C/C1=C(O)CCCC1=O | 11.9% (inactive)
79 | Cc1ccc(-c2nn(-c3ccccc3)cc2/C=C2\SC(=S)N(CCCCCC(=O)O)C2=O)o1 | 68.6% (active)
80 | O=C(Cc1nc2ccccc2[nH]c1=O)c1ccc(Cl)cc1 | 57.8% (active)
81 | CN(C)CCCn1c(N)c(C#N)c2nc(C#N)c(C#N)nc21 | 45.1% (active)
82 | Cc1nc2ccccc2nc(=O)c1NNc1ccc([N+](=O)[O-])cc1 | 35.8% (active)
83 | CCN(CC)c1ccc2cc(C(N)=O)/c(=N\NC(=O)c3ccncc3)oc2c1 | 139% (active)
84 | Cc1cccc(COc2ccccc2/C=N/Nc2ccc([N+](=O)[O-])cc2)c1 | 90.6% (active)
85 | Cc1c(-c2ccccc2)cn2c1-c1ccc(C)n1CC2 | 32.8% (active)
86 | O=C(N/N=C/c1sc(N2CCCCC2)nc1-c1cccs1)c1cccnc1 | 44.1% (active)
87 | CSC1=N/C(=C\C=C\c2cccs2)C(=O)S1 | 52.8% (active)
88 | Fc1ccc2nc(Nc3nc4c(s3)CCCC4)sc2c1 | 28.4% (active)
89 | CN1/C(=c2/s/c(=C3/C(=O)N(c4ccccc4)NC3=Nc3ccccc3)n(C)c2=O)C(C)(C)c2ccccc21 | 81% (active)
90 | CC1=CC2=NC(=O)/C(=C/c3coc4ccccc4c3=O)C(=N)N2O1 | 34% (active)
91 | O=C(/C=C/c1ccc(N2CCOCC2)cc1)c1ccccc1 | 84.6% (active)
92 | Cc1ccc2cc(/C=N/Nc3ccc(C(=O)O)cc3)c(Cl)nc2c1 | 35.9% (active)
93 | C[n+]1ccc(/C=C/c2c[nH]c3ccccc23)cc1 | 56.5% (active)
94 | COC(=O)c1[nH]c2cccc(C)c2c1NC(=O)CN1CCCc2ccccc21 | 19% (inactive)
95 | CCN(CC)C(=O)CSC(Nc1cccc(F)c1)=C(C#N)C#N | 46.5% (active)
96 | Cc1cc(/C=C2/SC(=O)N(CC(=O)N3CCCC3)C2=O)ccc1N1CCOCC1 | 63.5% (active)
97 | CCN(CC)c1ccc(/C=N/Nc2nc(C)cc(C)n2)c(O)c1 | 34% (active)
98 | COc1cc(/C=C(\C#N)c2nc3ccccc3[nH]2)ccc1O | 112% (active)
99 | CCOC(=O)C1=C(C)Nc2sc(C(=O)c3ccc(Br)cc3)c(N)c2C1c1ccc(C(=O)OC)cc1 (stereo not given) | 29.3% (active)
100 | COc1cc(/C=C(\C#N)c2nc3c(s2)CC(C)CC3)ccc1O (stereo not given) | 130% (active)
